The test system of one test is AAK1. To be noted: n = 1.
The subject of another test is ABL1-nonphosphorylated. To be noted: concentration: 1 μM, replicates: in singlicate; n = 1.
The next test deals with ABL1-phosphorylated. As to conditions: concentration: 1 μM, replicates: in singlicate; n = 1.
For a further test, the system named is ABL2. As to conditions: concentration: 1 μM, replicates: in singlicate; n = 1.
Another test deals with ACVR1B. As to conditions: concentration: 1 μM, replicates: in singlicate; n = 1.
Another test has as its system ACVR1. To be noted: concentration: 1 μM, replicates: in singlicate; n = 1.
For another test, the system named is ACVR2A. To be noted: concentration: 1 μM, replicates: in singlicate; n = 1.
Another test has as its system ACVR2B. As to conditions: concentration: 1 μM, replicates: in singlicate; n = 1.
For a further test, the system named is ACVRL1. To be noted: concentration: 1 μM, replicates: in singlicate; n = 1.
The next test relates to T1, ADCK3.
T1 construct: gene CABC1
To be noted: concentration: 1 μM, replicates: in singlicate; n = 1.

The test system of the next test is ADCK4. As to conditions: concentration: 1 μM, replicates: in singlicate; n = 1.
For another test, the system named is AKT1. To be noted: concentration: 1 μM, replicates: in singlicate; n = 1.
In a further test the test system is AKT2. To be noted: concentration: 1 μM, replicates: in singlicate; n = 1.
The next test has as its system AKT3. As to conditions: concentration: 1 μM, replicates: in singlicate; n = 1.
In another test the test system is ALK. As to conditions: concentration: 1 μM, replicates: in singlicate; n = 1.
Another test concerns T2, AMPK-alpha1.
T2 construct: gene PRKAA1
As to conditions: concentration: 1 μM, replicates: in singlicate; n = 1.

In a further test the test system is T3, AMPK-alpha2.
T3 construct: gene PRKAA2
To be noted: concentration: 1 μM, replicates: in singlicate; n = 1.

A further test has as its system ANKK1. To be noted: concentration: 1 μM, replicates: in singlicate; n = 1.
The subject of another test is T4, ARK5.
T4 construct: gene NUAK1
To be noted: concentration: 1 μM, replicates: in singlicate; n = 1.

The next test relates to T5, ASK1.
T5 construct: gene MAP3K5
As to conditions: concentration: 1 μM, replicates: in singlicate; n = 1.

The mark [1] stands for this setting: concentration: 1 μM, replicates: in singlicate.

Where two headings read alike, the source gives them in different places.
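Also: KINOMEscan kinase panel screen.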

As to `O=C(O)C(F)(F)F.O=c1[nH]ccc2nc(N[C@@H]3CCNC3)nc(Nc3cc(Cl)cc(Cl)c3)c12` [GSK2188764], the “%Inh” value is given as 89% in the test with AAK1 (1 µM); 9% in the test with ABL1-nonphosphorylated; 11% with ABL1-phosphorylated; 0% with ABL2; 0% in the test with ACVR1B; 0% in the test on ACVR1. For the same compound, the “%Inh” value in the test with ACVR2A was found to be 0%; in the test with ACVR2B it was 0%; in the test with ACVRL1, 0%; in the test with ADCK3, 25%; in the test with ADCK4, 14%; in the test on AKT1, 0%. Further, the “%Inh” value with AKT2 is listed as 0%; in the test on AKT3 it was 0%; in the test on ALK, 90.5%; with AMPK-alpha1 it was 87%; in the test with AMPK-alpha2, 90%; in the test with ANKK1 it was 97.1%. Besides, the “%Inh” value was found to be 99.5% in the test on ARK5 and 0% with ASK1.
For the compound `CC(=O)Nc1cn2nc(Oc3cccc(NC(=O)c4cccc(C(F)(F)F)c4)c3)ccc2n1`, the “%Inh” value came out at 0% in the test with AAK1 (setting [1]); 100% in the test on ABL1-nonphosphorylated; 99.9% in the test with ABL1-phosphorylated; 99.3% with ABL2; 0% with ACVR1B; 0% in the test with ACVR1. In addition, the “%Inh” value with ACVR2A was 0%; in the test on ACVR2B, 31%; in the test on ACVRL1, 0%; in the test with ADCK3, 0%; with ADCK4 it was 9%; with AKT1, 20%. In addition, the “%Inh” value in the test with AKT2 came to 0%; with AKT3, 16%; in the test with ALK it was 9%; in the test with AMPK-alpha1, 0%; in the test on AMPK-alpha2, 8%; in the test on ANKK1, 0%. Further, the “%Inh” value worked out at 12% in the test on ARK5 and 0% with ASK1.
For `O=C(Nc1n[nH]c2cc(-c3cccs3)ccc12)C1CC1` [SB-731284], the “%Inh” value in the test on AAK1 (setting [1]) turned out to be 73%; in the test on ABL1-nonphosphorylated, 81%; in the test on ABL1-phosphorylated, 61%; with ABL2 it was 0%; in the test with ACVR1B it was 0%; in the test on ACVR1 it was 0%. The “%Inh” value in the test with ACVR2A is given as 0%; in the test with ACVR2B it was 17%; with ACVRL1, 0%; in the test with ADCK3 it was 0%; in the test with ADCK4 it was 0%; with AKT1, 0%. The “%Inh” value with AKT2 was 0%; with AKT3, 0%; in the test with ALK, 28%; with AMPK-alpha1 it was 0%; in the test on AMPK-alpha2, 0%; in the test with ANKK1, 45%. The “%Inh” value in the test with ARK5 and in the test with ASK1 was 0% in each case.
For `Cc1ccc(O)cc1Nc1ccnc2ccc(C(C)(C)C)cc12` [GW856805], the “%Inh” value in the test on AAK1 (setting [1]) is listed as 10%; in the test with ABL1-nonphosphorylated it was 98.1%; with ABL1-phosphorylated it was 99.6%; in the test on ABL2 it was 90.2%; with ACVR1B, 24%; in the test with ACVR1 it was 24%. The “%Inh” value with ACVR2A stood at 8%; in the test with ACVR2B it was 62%; in the test on ACVRL1 it was 1%; in the test with ADCK3, 0%; in the test on ADCK4, 88%; in the test with AKT1, 27%. For the same compound, the “%Inh” value in the test with AKT2 is given as 29%; in the test with AKT3, 18%; with ALK, 44%; with AMPK-alpha1, 8%; in the test on AMPK-alpha2, 19%; with ANKK1, 7%. Besides, the “%Inh” value in the test on ARK5 is listed as 0%; with ASK1, 1%.
Turning to `COC(=O)Nc1nc2ccc(Oc3ccc(CC(=O)Nc4cc(C(F)(F)F)ccc4F)cc3)cc2[nH]1` [GW680903], the “%Inh” value in the test with AAK1 (setting [1]) amounted to 4%; in the test on ABL1-nonphosphorylated, 35%; in the test with ABL1-phosphorylated it was 0%; in the test with ABL2, 34%; in the test with ACVR1B, 0%; with ACVR1, 9%. Besides, the “%Inh” value with ACVR2A came to 0%; in the test on ACVR2B, 0%; with ACVRL1, 0%; in the test with ADCK3, 19%; in the test with ADCK4 it was 42%; in the test with AKT1 it was 0%. Also, the “%Inh” value with AKT2 was 0%; in the test with AKT3, 0%; with ALK, 36%; in the test on AMPK-alpha1, 0%; with AMPK-alpha2, 0%; with ANKK1, 1%. The “%Inh” value was found to be 7% in the test on ARK5 and 3% with ASK1.
Regarding `CN1CCN(Cc2ccc(NC(=O)Nc3ccc(N(C)c4ccnc(Nc5ccc(CS(C)(=O)=O)cc5)n4)cc3)cc2)CC1.Cl` [GW827654], the “%Inh” value with AAK1 (setting [1]) stood at 62%; with ABL1-nonphosphorylated, 100%; with ABL1-phosphorylated it was 94.2%; with ABL2, 81%; in the test with ACVR1B it was 0%; with ACVR1, 58%. The “%Inh” value in the test with ACVR2A is recorded as 0%; with ACVR2B, 38%; with ACVRL1, 57%; in the test on ADCK3 it was 0%; in the test on ADCK4, 34%; with AKT1, 0%. The “%Inh” value was found to be 0% in the test with AKT2; 0% in the test with AKT3; 47% with ALK; 34% in the test on AMPK-alpha1; 34% in the test on AMPK-alpha2; 80% in the test with ANKK1. In addition, the “%Inh” value with ARK5 was found to be 8%; in the test with ASK1, 0%.
As for `CC(C)c1nc(-c2ccc(F)c(NS(=O)(=O)c3c(F)cccc3F)c2)c(-c2ccnc(Nc3ccc(N4CCOCC4)nc3)n2)s1` [GSK1804250], the “%Inh” value in the test with AAK1 (setting [1]) amounted to 7%; with ABL1-nonphosphorylated it was 99.8%; in the test with ABL1-phosphorylated, 98.8%; with ABL2, 99.3%; with ACVR1B it was 91.9%; in the test with ACVR1 it was 87%. The “%Inh” value in the test on ACVR2A was 0%; in the test with ACVR2B, 75%; in the test with ACVRL1, 52%; in the test with ADCK3, 99.4%; in the test with ADCK4 it was 88%; in the test with AKT1, 0%. The “%Inh” value in the test on AKT2 is given as 13%; in the test on AKT3, 2%; in the test with ALK it was 26%; in the test with AMPK-alpha1 it was 59%; in the test on AMPK-alpha2 it was 69%; with ANKK1 it was 23%. For the same compound, the “%Inh” value in the test with ARK5 is recorded as 21%; in the test with ASK1, 0%.
